N370S GC: qHTS Assay for Inhibitors and Activators of N370S glucocerebrosidase as a Potential Chaperone Treatment of Gaucher Disease | Lysosomal acid glucosylceramidase (Homo sapiens), P04062 | N370S GC spleen homogenate, 4MU-glucoside fluorescence | Potency, µM (doses to about 59.4 µM), actives largely listed as inhibitors | 330,000 tested, 0.092% active | AID 2101, 2009
Pin1 inhibitor: qHTS Assay to Find Inhibitors of Pin1. Pin1 FP peptide displacement, HiFluor488, 10 min. Potency, µM (top dose mostly 115 µM), usual class: inhibitors. 390,000 tested, 0.009% active. AID 504891, 2011; active = well fitted inhibition curve with a large enough effect in the polarisation, with a control signal flat, not every such curve was filed as active; inconclusive = small, poorly fitted or top-dose-only effect, or effect the other way, or a change in a side signal; inactive = no such curve, though single readings can be large or run the other way; the % refers to the polarisation
Target sequence (Q13526 whole entry, looked up): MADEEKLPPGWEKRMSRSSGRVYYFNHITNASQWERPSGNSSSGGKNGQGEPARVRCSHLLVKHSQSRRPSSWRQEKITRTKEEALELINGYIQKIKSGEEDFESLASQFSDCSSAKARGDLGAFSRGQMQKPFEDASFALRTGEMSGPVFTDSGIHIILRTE
TrxR1 substrate: qHTS Assay for Substrates of Mammalian Selenoprotein Thioredoxin Reductase 1 (TrxR1): qHTS; Potency, µM (titrated, usually from 114 µM); purified TrxR1 substrate turnover, NADPH consumption readout; Thioredoxin reductase 1, cytoplasmic (Rattus norvegicus), O89049; AID 588456, 2011; 390,000 tested, 0.01% active; also: nearly all actives have a fitted effect of over 50% in size
Target sequence (O89049 whole entry, looked up): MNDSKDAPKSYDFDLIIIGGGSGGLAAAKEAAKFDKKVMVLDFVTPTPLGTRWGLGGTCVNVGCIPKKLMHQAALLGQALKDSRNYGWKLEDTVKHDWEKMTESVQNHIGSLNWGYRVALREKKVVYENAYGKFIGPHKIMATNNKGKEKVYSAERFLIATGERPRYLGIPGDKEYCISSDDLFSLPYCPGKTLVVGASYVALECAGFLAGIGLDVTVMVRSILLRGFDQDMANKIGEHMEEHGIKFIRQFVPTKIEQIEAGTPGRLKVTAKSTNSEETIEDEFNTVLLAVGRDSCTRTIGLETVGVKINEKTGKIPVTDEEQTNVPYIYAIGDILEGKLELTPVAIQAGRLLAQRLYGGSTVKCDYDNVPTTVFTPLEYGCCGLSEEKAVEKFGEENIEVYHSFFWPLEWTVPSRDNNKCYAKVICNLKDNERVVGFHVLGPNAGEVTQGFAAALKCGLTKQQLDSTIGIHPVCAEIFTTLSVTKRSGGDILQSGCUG
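Rat TrxR1, dispensed at 90 nM, was prereduced with 400 uM NADPH (final) for 5 min at ~22 deg C, then incubated with compound 15 min before 400 uM selenite. A first-read NADPH fluorescence drop versus no-compound background flagged substrates.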
AT treatment: qHTS Assay for Identifying a Potential Treatment of Ataxia-Telangiectasia. Potency, µM (highest dose often 57.5 µM), usual class: activators. 320,000 tested, 0.19% active. F2112 A-T fibroblasts, KAP-1 phosphorylation AlphaLISA; neocarzinostatin DNA damage 30 min before lysis; also: nearly all actives have a fitted effect of over 45% in size
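hTERT-immortalized A-T patient fibroblasts (F2112), 500 cells/well in OPTI-MEM, 1% FBS, got compounds for 60 min, then NCS for 30 min at 37C. Lysates were then assayed for phospho-KAP-1 by AlphaLISA (anti-pKAP1 donor, anti-KAP1 acceptor beads), 6 hr at 25C.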
rTrxR1 inhibitor: qHTS Assay for Inhibitors of Mammalian Selenoprotein Thioredoxin Reductase 1 (TrxR1): qHTS; Thioredoxin reductase 1, cytoplasmic (Rattus norvegicus), O89049; recombinant rTrxR1, NADPH fluorescence consumption, selenite substrate; Potency, µM (doses to about 114 µM), hits mostly inhibitors; 390,000 tested, 1% active; AID 588453, 2011; also: nearly all actives have a fitted effect of over 65% in size
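Rat TrxR1 (90 nM in the dispensed reagent) was pre-reduced with 400 uM NADPH for 5 min at room temperature, then incubated with compound for 15 min. After 400 uM selenite was added, NADPH fluorescence (Ex 340/Em 450 nm) was followed for 8 min.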
Akt phos inh: HTS Assay for Inhibitors of Akt Phophorylation: Primary Screen; 360,000 tested, 0.32% active; Neuro2A IGF-stimulated pAkt S473 HTRF, 20 min; stronger effect = lower value; activity change, % for hits at 50 µM; AID 651550, 2012; in the data active = activity change below about -80%; inconclusive = mostly about -51% to -80%
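Neuro2A cells in DMEM with 0.5% FBS, overnight at 37 deg C, given compound at single 50 µM final, then IGF (6 nM final) for 20 min at 37 deg C. Lysed; phospho-Akt Ser473 by HTRF after 24 h, 665/615 ratio.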
Numbers stand for hits; i = inactive; ? = inconclusive; nt = no result given; [ ] = remark or other dose. Rows were chosen to be rich in hits. Some 1.4% of all compounds tested hit in one or more screens of this group. Unless noted, calls follow the shape of the dose curve; as a rule, active = well fitted curve in the direction sought with a large enough effect; inconclusive = small, poorly fitted or top-dose-only effect, or another doubt; inactive = no such curve, though single readings can be large; an effect the other way counts as inactive or inconclusive.

SMILES | N370S GC | Pin1 inhibitor | TrxR1 substrate | AT treatment | rTrxR1 inhibitor | Akt phos inh
C=CCC(C)(NCc1ccccc1)c1ccc(C)cc1 (stereo not given) | i | i | i | 40µM | i | i
COc1ccc(C)cc1NC(=O)c1noc2c1CSc1ccccc1-2 | nt | i | i | nt | i | nt
COc1ccc(/C=N/Nc2nc(=O)[nH]nc2C)cc1OC | i | i | i | 7.08µM | i | i
C#CCOCCOCCOCCNc1nc(N2CCN(C(=O)[C@H](CCCCN)n3cc(CCCC)nn3)CC2)nc(N2CCN(C(=O)[C@H](Cc3ccc(O)cc3)n3cc(CCO)nn3)CC2)n1 | i | i | i | i | 14µM | i
COc1ccccc1OCc1nc(C#N)c(NCc2ccc(C)cc2)o1 | nt | i | i | nt | i | nt
C=CCNC(=O)c1ccc(-c2cccc([N+](=O)[O-])c2)o1 | i | i | i | i | i | i
Cc1ccc(Nc2c3c(nc4nncn24)CCC3)cc1 | nt | i | i | nt | i | nt
Cc1cccc(NC(=O)CCN2CCN(c3ccccc3F)CC2)c1 | nt | i | i | nt | i | nt
CC(Oc1ccccc1Cl)C(=O)Nc1ccc(S(=O)(=O)N2CCN(C)CC2)cc1 (stereo not given) | nt | ? | i | nt | 20µM | i
Cc1ccc(-n2nnnc2SCC(=O)NC(=O)Nc2ccc3c(c2)OCCO3)cc1 | i | i | i | i | i | i
CCc1cccc(NC(=O)CCN2C(=O)c3ccccc3Sc3ncccc32)c1 | nt | i | i | nt | 18µM | nt
Nc1c(C(=O)Nc2nc3ccccc3s2)sc2nc(-c3cccs3)ccc12 | i | ? | i | 15.8µM | i | i
CCC(Sc1nc2ccncc2[nH]1)C(=O)Nc1cc(C)ccc1C (stereo not given) | nt | i | i | nt | i | nt
Cc1ccc(C(=O)Sc2cccccc2=O)cc1 | i | i | i | i | 0.63µM | i
COc1cccc(/C=C/c2nc3ccccc3nc2/C=C/c2cccc(OC)c2OC)c1OC | nt | nt | i[0.0914 µM] | nt | i | nt
COc1ccccc1NC(=S)N1CC(C)(C)C1=O | i | i | i | 5.6µM | i | i
O=C(NC1CCCCC1)C(c1cccnc1)N(C(=O)CCl)c1ccc(F)cc1 (stereo not given) | i | i | i | i | 14.1µM | i
O=C(CCN1C(=O)c2ccccc2C1=O)NC1=NCCS1 | i | i | i | i | i | -112.5%
C#CCOCCOCCOCCNc1nc(N2CCN(C(=O)CCCCCCCCCCNC(=O)[C@H](CCCCN)n3cc(CCO)nn3)CC2)nc(N2CCN(C(=O)CCCCCCCCCCNC(=O)[C@H](CCCN=C(N)N)n3cc(C[C@@H](C)CC)nn3)CC2)n1 | 7.94µM | ? | i | i | i | i
COc1ccc(-c2cn3nc(N4CCCC(C(=O)NCc5ccc(Cl)cc5)C4)sc3n2)cc1 (stereo not given) | nt | i | i | nt | i | nt
CCC(c1nnnn1C(C)(C)CC)N(CCCN1CCOCC1)Cc1cc2cccc(C)c2[nH]c1=O (stereo not given) | i | i | i | i | 35µM | i
COc1ccc(C2CC(=O)Oc3c(C(CCN4CCOCC4)c4ccc5c(c4)OCO5)c(OC)cc(OC)c32)cc1 (stereo not given) | ? | i | i | nt | i | nt
CN(C)CC1CCC/C(=C\c2ccc(OC(=O)c3ccc(Cl)cc3)cc2)C1=O (stereo not given) | nt | i | i[11.4 µM] | nt | i[11.4 µM] | i
CCOC(=O)N1C(=O)[C@@](c2ccc(Cl)cc2)(C(C)C)N1C(=O)OCC | i | i | i | 20µM | ? | i
O=C(c1ccc(Cl)cc1)C(CN1CCCCC1)c1ccccc1 (stereo not given) | i | i | i | i | 25µM | i
SMILES | N370S GC | Pin1 inhibitor | TrxR1 substrate | AT treatment | rTrxR1 inhibitor | Akt phos inh
Cc1cc(C(=O)NCCC2=CCCCC2)c(C)o1 | i | i | i | ? | 32µM | i
C/C=C1\COC(C(=O)NCCCN2CCCC2=O)(C(F)(F)F)C=C1C=C(C)C (stereo not given) | i | i | i | nt | 3.2µM | i
Cc1[nH]n(-c2ccc([N+](=O)[O-])cc2)c(=O)c1C=NCCN1CCN(C(=O)c2ccc(Br)cc2)CC1 | i | ? | i | i | i | -102%
O=C(O)CCc1ccc(-c2cccs2)n1-c1ccc(C(=O)O)cc1 | i | i | i | i | 70.8µM | i
O=c1cc(N2CCOCC2)oc2c(-c3ccccc3)cccc12 | i | nt | i | nt | i | nt
O=C1Nc2ccccc2N(O)N1c1cc(-c2ccccc2Cl)no1 | i | i | i | i | i | -109.9%
C=CCNC(=O)c1ccc(-c2ccc([N+](=O)[O-])cc2)o1 | i | i | i | i | 10µM | i
CN(CC(=O)O)c1ccc(/C=C/c2ccnc3ccccc23)cc1 | nt | nt | i | nt | i | nt
CCN(CC)C(=O)C1CCCN(c2ncnc3c2nc2n3CCCCC2)C1 (stereo not given) | nt | i | i | nt | i | nt
Oc1ccccc1CNc1cnc2ccccc2c1 | i | i | i | i | i | nt
Cc1ccc(OCC(=O)Nc2ccc(Cl)c(-c3nc4ncccc4o3)c2)cc1C | nt | i | i | nt | i | nt
CC(C)OC(=O)c1ccc(NCc2cc(O)ccc2O)cc1 | nt | i | i[11.4 µM] | nt | i[11.4 µM] | i
Cc1[nH]n(-c2ccc([N+](=O)[O-])cc2)c(=O)c1C=NCCN1CCN(C(=O)c2ccc(F)cc2)CC1 | i | i | i | i | i | i
Cc1cccn2c(=O)c3cc(C#N)c(=NC(=O)c4ccccc4)n(Cc4ccco4)c3nc12 | nt | ? | i | nt | 50µM | i
NC(N)=Nc1ccc(/C=C2\C=Cc3ccccc32)cc1 | nt | nt | i | nt | i[0.0914 µM] | nt
Cc1ccc(C(=O)CC(C(=O)O)n2cnc([N+](=O)[O-])n2)cc1 (stereo not given) | i | i | i | i | 32µM | i
C/C(=N/O)c1cc(C(C)(C)C)c(O)c(C(C)(C)C)c1 | i | i | i | i | i | -122.0%
COc1ccc(C(=O)C[n+]2ccc(Cl)c3ccc(Cl)cc32)cc1 | nt | nt | i | nt | i | nt
CCC(=O)N1c2ccccc2CC1C(=O)NCc1cc(Br)ccc1OC (stereo not given) | nt | i | i | nt | i | nt
CCCN(CCC)CCNC(=O)c1cc(Sc2ccc(Cl)cc2)nc2ccccc12 | nt | i | i | nt | i | nt
S=c1[nH]nc(C2CCCCC2)n1/N=C/c1ccc(Br)cc1 | i | i | i | 13µM | i | i
O=C(O)CCC(=O)NN1C(=O)c2ccccc2NC1c1ccco1 (stereo not given) | i | i | i | 0.794µM | i | i
Cc1cccc(-n2c(SCCC(=O)O)nnc2-c2cccs2)c1C | i | i | i | i | i | -115.5%
CS(=O)(=O)c1[nH]nc(-c2cccc(Cl)c2)c1C#N | i | i | i | 39.8µM | i | i

Screens deposited in PubChem BioAssay by National Center for Advancing Translational Sciences (NCATS).
